14 molecules from PubChem BioAssay (EPA / NIEHS) can be followed below.

In general, AC50 refers to the concentration giving half of the maximal activity seen.

Inconclusive results are not listed. Activity calls are given as the source filed them. Rule for the calls, unless noted: active = hit-call score of the fitted dose curve at least 0.9, where 1 is the maximum; inactive = score below 0.9.

Assay [1] in a line: ATG_NFI_CIS: Attagene CIS-FACTORIAL HepG2 Assay for human Nuclear Factor I (NFI) (AID 2282989). The settings on record: HepG2 cis-regulatory reporter, NFI response element transcription; actives raise or lower the signal. Summed up: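 Read-out: reporter mRNA via RT-PCR plus capillary electrophoresis with fluorescence detection. Transiently transfected HepG2 (endogenous TF activity on cis promoters), 24 h compound exposure; gain or loss of signal fitted against DMSO.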

Assay [2] has as its target Myc proto-oncogene protein (Homo sapiens) (UniProt P01106). The assay is described as follows: ATG_Myc_CIS: Attagene CIS-FACTORIAL HepG2 Assay for human Myelocytomatosis (Myc) Proto-Oncogene Transcription Factor (AID 2282990). To be noted: HepG2, Attagene cis-reporter transcription factor activity; actives raise or lower the signal. The method, boiled down:
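After 24 h chemical treatment of HepG2 cells carrying multiplexed cis-regulated reporter constructs, reporter transcripts quantified by RT-PCR and capillary electrophoresis of fluorescent fragments. Gain or loss fitted against DMSO baseline.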

The nature of assay [3]: ATG_NRF2_ARE_CIS: Attagene CIS-FACTORIAL HepG2 Assay for human Nuclear Factor Erythroid 2 Related Factor 2 (NFR2) response to Antioxidant Response Elements (ARE) (AID 2282992).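 For AC50: reporter mRNA level measured by RT-PCR and capillary electrophoresis fluorescence.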 To be noted: HepG2 Attagene ARE/NRF2 reporter, transcription factor activity; actives raise or lower the signal. Summed up: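 Fluorescence intensity of reporter-specific cDNA fragments, separated by capillary electrophoresis, reflects mRNA induction in transfected HepG2 cells at 24 h. Activity is fitted bidirectionally, DMSO serving as baseline.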

The nature of assay [4]: ATG_Oct_MLP_CIS: Attagene CIS-FACTORIAL HepG2 Assay for human Octamer-Binding Transcription Factor (Oct) (AID 2282993). The settings on record: HepG2 Attagene cis-factorial Oct reporter, mRNA; actives raise or lower the signal. Summed up: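 Read-out: reporter mRNA via RT-PCR plus capillary electrophoresis of 6-FAM-labelled fragments. Transiently transfected HepG2, 24 h exposure, endogenous TF activity on cis elements. Gain or loss of signal fitted relative to DMSO.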

Assay [5] deals with Cellular tumor antigen p53 (Homo sapiens) (UniProt P04637). The assay is described as follows: ATG_p53_CIS: Attagene CIS-FACTORIAL HepG2 Assay for human p53 Transcription Factor (AID 2282994). The settings on record: HepG2 p53 cis-element reporter, Attagene mRNA; actives raise or lower the signal. The method, boiled down:
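Transiently transfected HepG2 (multiple cis reporter transcription units); exposure 24 h; reporter RNA via RT-PCR, 6-FAM extension, 2 h HpaI digest at 37 C, CE detection; DMSO baseline.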

For assay [6], the target named is Peroxisome proliferator-activated receptor gamma (Homo sapiens) (UniProt P37231). The assay is described as follows: ATG_PPARg_TRANS: Attagene TRANS-FACTORIAL HepG2 Assay for human Peroxisome Proliferator-activated Receptor-gamma (PPARg) (AID 2283007; active = hit-call score of the fitted dose curve at least 0.9, where 1 is the maximum). Summed up:
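Human hepatoma HepG2, transient MRTU transfection, 24 h treatment. mRNA reporter signal by RT-PCR plus capillary electrophoresis, fluorescence detection; fitted for increase over DMSO negative control.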

Assay [7] has as its target human RAR-related Orphan Receptor gamma (RORg), RORC (gene 6097) (UniProt P51449). The assay is described as follows: ATG_RORg_TRANS: Attagene TRANS-FACTORIAL HepG2 Assay for human RAR-related Orphan Receptor gamma (RORg) (AID 2283011; active = hit-call score of the fitted dose curve at least 0.9, where 1 is the maximum). The method, boiled down:
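Reporter transcripts from a transfected RORg-GAL4 chimera in HepG2 cells were quantified 24 h after dosing by RT-PCR, 6-FAM labelling, HpaI digestion and capillary electrophoresis; increases over DMSO baseline were fitted.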

The target of assay [8] is human Peroxisome Proliferator-activated Receptor delta (PPARd), PPARD (gene 5467) (UniProt Q03181). The assay is described as follows: ATG_PPARd_TRANS: Attagene TRANS-FACTORIAL HepG2 Assay for human Peroxisome Proliferator-activated Receptor delta (PPARd) (AID 2283002; active = hit-call score of the fitted dose curve at least 0.9, where 1 is the maximum). Summed up:
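Read-out is induced reporter mRNA, quantified by RT-PCR with fluorescent labelling and capillary electrophoresis after 24 h dosing. Cells are HepG2 transiently carrying multiple GAL4-UAS reporter units driven by exogenous NR-GAL4 chimeras; DMSO serves as baseline.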

The target in assay [9] is human Retinoic Acid Receptor beta (RARb), RARB (gene 5915) (UniProt P10826). The assay is described as follows: ATG_RARb_TRANS: Attagene TRANS-FACTORIAL HepG2 Assay for human Retinoic Acid Receptor beta (AID 2283004; active = hit-call score of the fitted dose curve at least 0.9, where 1 is the maximum). Summed up:
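Induction of reporter mRNA from a chimeric RARb-Gal4 construct was measured by RT-PCR, FAM labelling, HpaI digestion and capillary electrophoresis. Measurements followed 24 h compound treatment of transiently transfected human HepG2 liver cells, with DMSO as baseline.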

Assay [10] addresses Nuclear receptor subfamily 1 group I member 2 (Homo sapiens) (UniProt O75469). The assay is described as follows: ATG_PXR_TRANS: Attagene TRANS-FACTORIAL HepG2 Assay for human Pregnane X Receptor (PXR) (AID 2283008; active = hit-call score of the fitted dose curve at least 0.9, where 1 is the maximum). The method, boiled down: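 Transient HepG2 transfectants carrying multiplexed reporter transcription units; PXR activity read through a Gal4 chimera. 24 h exposure. RT-PCR/CE fluorescence; upward curve fit referenced to DMSO.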

Assay [11] concerns the target Retinoic acid receptor alpha (Homo sapiens) (UniProt P10276). The assay is described as follows: ATG_RARa_TRANS: Attagene TRANS-FACTORIAL HepG2 Assay for human Retinoic Acid Receptor alpha (RARa) (AID 2283005; active = hit-call score of the fitted dose curve at least 0.9, where 1 is the maximum;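 for AC50: potency for increased reporter signal meaning RARa activation over DMSO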). Summed up: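 Reporter transcripts, measured by RT-PCR with fluorescent labeling and capillary electrophoresis after 24 h dosing, reflect activity of an exogenous human RARa–GAL4 fusion in transiently transfected HepG2. Fitted for increase relative to DMSO.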

Assay [12] in a line: BSK_3C_uPAR: BioMAP Diversity Plus: 3C Assay for Urokinase-type plasminogen activator receptor (uPAR) Biomarker Activity (AID 2282998). The settings on record: BioMAP 3C HUVEC, uPAR biomarker ELISA; actives raise or lower the signal. Summed up:
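HUVEC primary cells; 24 h post-dose; uPAR by ELISA; gain or loss of signal fitted bidirectionally vs DMSO baseline.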
(ELISA stands for enzyme-linked immunosorbent assay.)

The nature of assay [13]: BSK_3C_VCAM1: BioMAP Diversity Plus: 3C Assay for Vascular cell adhesion molecule 1 (VCAM1) Biomarker Activity (AID 2282999). The settings on record: BioMAP 3C HUVEC, VCAM1 ELISA, cytokine-stimulated; actives raise or lower the signal. Summed up:
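Activity fitted in both directions relative to DMSO, with ELISA measurement of the surface marker on primary HUVEC (3C) at 24 h post-treatment; parallel SRB staining (0.1% SRB, TCA-fixed, 560 nm) flagged overt cytotoxicity.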

A short description of assay [14]: BSK_4H_Eotaxin3: BioMAP Diversity Plus: 4H Assay for Eotaxin 3 Biomarker Activity (AID 2283000). To be noted: primary human endothelial cells (HUVEC); actives raise or lower the signal. The method, boiled down: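 Human umbilical vein endothelial cells (BSK_4H system) dosed with test chemical; Eotaxin-3 (CCL26) measured by ELISA 24 h after dosing. Bidirectional curve fitting relative to DMSO negative control as baseline.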

Read-out in assay [15]: Intercellular Adhesion Molecule 1 (ICAM1), ICAM1 (gene 3383)
The assay is described as follows: BSK_3C_ICAM1: BioMAP Diversity Plus: 3C Assay for Intercellular Adhesion Molecule 1 (ICAM1) Biomarker Activity (AID 2283003). To be noted: primary human endothelial cells (HUVEC); actives raise or lower the signal. Summed up:
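ELISA readout of ICAM1 in human umbilical vein endothelial cells in the 3C system, taken 24 h post-dose. Gain or loss of signal versus DMSO was fitted in both directions, with SRB total-protein staining run in parallel.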

Assay [16] can be described thus: BSK_3C_Proliferation: Cell Proliferation Assessment in the BioMAP Diversity Plus: 3C Assay (AID 2283006).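 Note: potency may reflect either rise or fall in cell number versus DMSO.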 The settings on record: primary human endothelial cells (HUVEC). The method, boiled down: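 Proliferation as total protein: sulforhodamine B (0.1%) stain of TCA-fixed subconfluent human umbilical vein endothelial cells, absorbance 560 nm, 48 h after dosing. Activity fitted in both directions against DMSO baseline.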

The target of assay [17] is human Retinoic Acid Receptor gamma (RARg), RARG (gene 5916) (UniProt P13631). The assay is described as follows: ATG_RARg_TRANS: Attagene TRANS-FACTORIAL HepG2 Assay for human Retinoic Acid Receptor gamma (RARg) (AID 2283009; active = hit-call score of the fitted dose curve at least 0.9, where 1 is the maximum;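 for AC50: AC50 is for reporter induction above DMSO meaning RARg activation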). The method, boiled down: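 Transactivation of exogenous RARg-Gal4 fusion measured as reporter transcript induction after 24 h in transfected HepG2 cells. RNA reverse-transcribed, amplified, fluorescently labeled and resolved by capillary electrophoresis; increase relative to DMSO.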
Sequence of human Retinoic Acid Receptor gamma (RARg), RARG (gene 5916) (P13631 whole entry, looked up, the tested form may be a part): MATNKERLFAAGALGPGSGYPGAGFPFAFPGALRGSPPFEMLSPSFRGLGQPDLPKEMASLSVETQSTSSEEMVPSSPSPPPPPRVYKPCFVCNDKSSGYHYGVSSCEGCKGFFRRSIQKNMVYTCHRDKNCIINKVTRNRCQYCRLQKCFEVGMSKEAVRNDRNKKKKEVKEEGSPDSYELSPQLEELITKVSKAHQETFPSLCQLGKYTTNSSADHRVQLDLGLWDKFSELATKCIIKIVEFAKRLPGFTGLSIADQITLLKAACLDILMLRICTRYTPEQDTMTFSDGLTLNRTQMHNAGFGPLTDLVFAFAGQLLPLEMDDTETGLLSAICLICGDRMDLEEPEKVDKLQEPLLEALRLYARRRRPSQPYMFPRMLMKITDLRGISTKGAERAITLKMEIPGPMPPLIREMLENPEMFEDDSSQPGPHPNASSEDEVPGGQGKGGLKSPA

Assay [18] has as its target human RAR-related Orphan Receptor beta (RORb), RORB (gene 6096) (UniProt Q92753). The assay is described as follows: ATG_RORb_TRANS: Attagene TRANS-FACTORIAL HepG2 Assay for human RAR-related Orphan Receptor beta (RORb) (AID 2283010; active = hit-call score of the fitted dose curve at least 0.9, where 1 is the maximum). Summed up: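 Read-out is reporter mRNA induction, quantified by RT-PCR with fluorescent capillary electrophoresis, 24 h post-dose in transiently transfected HepG2 expressing exogenous NR-Gal4 chimera. Activity fitted upward versus DMSO.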

The target of assay [19] is human Peroxisome Proliferator-activated Receptor alpha (PPARa), PPARA (gene 5465) (UniProt Q07869). The assay is described as follows: ATG_PPARa_TRANS: Attagene TRANS-FACTORIAL HepG2 Assay for human Peroxisome Proliferator-activated Receptor alpha (PPARa) (AID 2283001; active = hit-call score of the fitted dose curve at least 0.9, where 1 is the maximum). Summed up:
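Reporter transcripts quantified by RT-PCR plus capillary electrophoresis after 24 h treatment, fitted upward relative to DMSO. Cells: human HepG2 transiently carrying multiple GAL4-UAS reporter units driven by NR-Gal4 chimeras.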

Sequence of human RAR-related Orphan Receptor gamma (RORg), RORC (gene 6097) (P51449 whole entry, looked up, the tested form may be a part): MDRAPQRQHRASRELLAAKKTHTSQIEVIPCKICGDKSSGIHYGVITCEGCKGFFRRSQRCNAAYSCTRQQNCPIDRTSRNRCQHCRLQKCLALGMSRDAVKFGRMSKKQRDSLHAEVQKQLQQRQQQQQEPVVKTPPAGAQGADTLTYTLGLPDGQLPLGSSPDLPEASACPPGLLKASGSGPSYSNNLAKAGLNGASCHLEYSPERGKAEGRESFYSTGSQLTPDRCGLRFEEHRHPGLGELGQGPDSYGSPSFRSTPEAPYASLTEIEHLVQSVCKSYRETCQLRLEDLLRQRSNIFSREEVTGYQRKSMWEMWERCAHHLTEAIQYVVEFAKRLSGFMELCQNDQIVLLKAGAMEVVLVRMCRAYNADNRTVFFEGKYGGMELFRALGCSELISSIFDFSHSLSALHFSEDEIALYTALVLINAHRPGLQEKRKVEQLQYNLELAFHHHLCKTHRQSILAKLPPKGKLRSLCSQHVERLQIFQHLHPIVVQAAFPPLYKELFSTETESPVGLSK
Sequence of human Peroxisome Proliferator-activated Receptor delta (PPARd), PPARD (gene 5467) (Q03181 whole entry, looked up, the tested form may be a part): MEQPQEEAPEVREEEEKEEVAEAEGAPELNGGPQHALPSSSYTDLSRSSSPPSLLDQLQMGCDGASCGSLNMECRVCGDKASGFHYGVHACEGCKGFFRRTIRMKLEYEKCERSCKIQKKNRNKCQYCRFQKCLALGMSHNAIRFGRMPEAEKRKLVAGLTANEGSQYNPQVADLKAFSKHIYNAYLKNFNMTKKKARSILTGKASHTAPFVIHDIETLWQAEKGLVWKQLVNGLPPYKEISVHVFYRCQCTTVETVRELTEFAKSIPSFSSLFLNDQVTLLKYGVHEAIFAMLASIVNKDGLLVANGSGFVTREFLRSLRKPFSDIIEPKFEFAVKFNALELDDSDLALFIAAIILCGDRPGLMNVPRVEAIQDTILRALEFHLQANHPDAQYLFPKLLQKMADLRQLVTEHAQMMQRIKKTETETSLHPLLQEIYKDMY
Sequence of Retinoic acid receptor alpha (Homo sapiens) (P10276 whole entry, looked up, the tested form may be a part): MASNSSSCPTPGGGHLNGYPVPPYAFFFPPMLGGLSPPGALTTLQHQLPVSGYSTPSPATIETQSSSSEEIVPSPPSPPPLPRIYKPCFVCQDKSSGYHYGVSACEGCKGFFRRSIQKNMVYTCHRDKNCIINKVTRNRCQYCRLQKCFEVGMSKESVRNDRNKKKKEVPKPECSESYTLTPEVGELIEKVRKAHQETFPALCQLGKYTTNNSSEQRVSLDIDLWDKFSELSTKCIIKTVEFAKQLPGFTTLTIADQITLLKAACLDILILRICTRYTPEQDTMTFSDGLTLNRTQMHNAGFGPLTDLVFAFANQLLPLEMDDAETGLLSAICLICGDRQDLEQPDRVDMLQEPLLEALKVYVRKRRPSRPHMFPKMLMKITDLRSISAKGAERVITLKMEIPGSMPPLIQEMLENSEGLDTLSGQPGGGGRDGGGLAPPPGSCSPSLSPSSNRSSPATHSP
Sequence of Nuclear receptor subfamily 1 group I member 2 (Homo sapiens) (O75469 whole entry, looked up, the tested form may be a part): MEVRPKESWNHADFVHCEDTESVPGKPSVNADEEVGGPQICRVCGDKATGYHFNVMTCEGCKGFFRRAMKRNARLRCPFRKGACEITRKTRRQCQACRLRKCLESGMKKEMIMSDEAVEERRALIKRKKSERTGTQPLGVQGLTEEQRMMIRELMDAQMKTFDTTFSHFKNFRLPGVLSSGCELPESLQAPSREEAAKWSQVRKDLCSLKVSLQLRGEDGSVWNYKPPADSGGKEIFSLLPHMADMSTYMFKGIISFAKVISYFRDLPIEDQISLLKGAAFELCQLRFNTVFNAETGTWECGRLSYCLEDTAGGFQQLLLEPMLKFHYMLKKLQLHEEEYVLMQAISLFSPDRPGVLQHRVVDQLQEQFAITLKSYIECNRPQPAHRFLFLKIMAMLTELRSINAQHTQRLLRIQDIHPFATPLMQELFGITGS
Sequence of Cellular tumor antigen p53 (Homo sapiens) (P04637 whole entry, looked up): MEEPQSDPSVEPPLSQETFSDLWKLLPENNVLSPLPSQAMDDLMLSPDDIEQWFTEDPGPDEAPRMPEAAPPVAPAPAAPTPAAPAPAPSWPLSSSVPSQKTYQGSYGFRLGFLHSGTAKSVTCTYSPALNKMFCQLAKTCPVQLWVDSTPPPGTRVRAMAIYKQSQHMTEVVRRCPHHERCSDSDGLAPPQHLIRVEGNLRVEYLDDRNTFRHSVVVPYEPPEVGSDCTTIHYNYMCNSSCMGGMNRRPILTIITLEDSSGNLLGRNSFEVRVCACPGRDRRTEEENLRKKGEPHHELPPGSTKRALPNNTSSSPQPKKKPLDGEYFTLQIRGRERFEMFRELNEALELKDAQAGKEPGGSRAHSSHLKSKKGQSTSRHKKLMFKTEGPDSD
Sequence of Myc proto-oncogene protein (Homo sapiens) (P01106 whole entry, looked up, the tested form may be a part): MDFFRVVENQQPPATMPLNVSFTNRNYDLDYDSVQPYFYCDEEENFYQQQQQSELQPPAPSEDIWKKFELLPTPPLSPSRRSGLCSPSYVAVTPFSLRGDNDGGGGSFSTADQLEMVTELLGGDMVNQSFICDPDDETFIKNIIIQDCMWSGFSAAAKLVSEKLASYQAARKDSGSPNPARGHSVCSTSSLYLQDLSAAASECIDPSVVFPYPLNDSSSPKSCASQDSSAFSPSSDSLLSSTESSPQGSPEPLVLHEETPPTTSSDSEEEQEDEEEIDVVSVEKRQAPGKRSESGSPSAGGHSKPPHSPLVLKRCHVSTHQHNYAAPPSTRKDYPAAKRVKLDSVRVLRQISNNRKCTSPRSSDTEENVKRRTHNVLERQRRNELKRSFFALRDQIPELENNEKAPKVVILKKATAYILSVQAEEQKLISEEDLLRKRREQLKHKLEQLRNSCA
Sequence of human Retinoic Acid Receptor beta (RARb), RARB (gene 5915) (P10826 whole entry, looked up, the tested form may be a part): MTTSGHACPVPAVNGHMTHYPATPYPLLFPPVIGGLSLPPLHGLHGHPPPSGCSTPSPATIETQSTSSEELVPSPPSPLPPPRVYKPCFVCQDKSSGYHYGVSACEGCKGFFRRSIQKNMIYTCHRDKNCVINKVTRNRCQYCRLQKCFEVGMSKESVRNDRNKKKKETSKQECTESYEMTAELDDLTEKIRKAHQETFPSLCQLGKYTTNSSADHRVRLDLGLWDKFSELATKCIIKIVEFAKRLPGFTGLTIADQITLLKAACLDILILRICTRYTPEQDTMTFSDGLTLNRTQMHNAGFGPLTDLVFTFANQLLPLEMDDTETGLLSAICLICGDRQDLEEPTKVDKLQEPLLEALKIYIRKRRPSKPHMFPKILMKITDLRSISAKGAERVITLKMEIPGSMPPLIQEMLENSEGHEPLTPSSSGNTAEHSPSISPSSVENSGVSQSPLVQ
Sequence of Peroxisome proliferator-activated receptor gamma (Homo sapiens) (P37231 whole entry, looked up): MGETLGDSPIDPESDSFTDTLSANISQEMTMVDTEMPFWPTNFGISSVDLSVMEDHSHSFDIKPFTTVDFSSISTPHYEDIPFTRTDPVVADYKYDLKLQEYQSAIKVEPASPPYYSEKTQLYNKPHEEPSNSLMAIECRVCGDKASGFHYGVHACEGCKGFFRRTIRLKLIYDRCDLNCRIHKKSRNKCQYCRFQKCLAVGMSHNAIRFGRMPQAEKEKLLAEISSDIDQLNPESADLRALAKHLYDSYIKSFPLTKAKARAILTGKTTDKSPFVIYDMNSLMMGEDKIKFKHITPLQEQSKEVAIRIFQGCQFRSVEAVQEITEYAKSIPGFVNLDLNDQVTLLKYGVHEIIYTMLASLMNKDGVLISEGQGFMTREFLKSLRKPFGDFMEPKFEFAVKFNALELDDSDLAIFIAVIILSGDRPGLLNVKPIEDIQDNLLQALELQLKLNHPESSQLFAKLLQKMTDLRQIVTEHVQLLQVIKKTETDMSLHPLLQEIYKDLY
Sequence of human RAR-related Orphan Receptor beta (RORb), RORB (gene 6096) (Q92753 whole entry, looked up, the tested form may be a part): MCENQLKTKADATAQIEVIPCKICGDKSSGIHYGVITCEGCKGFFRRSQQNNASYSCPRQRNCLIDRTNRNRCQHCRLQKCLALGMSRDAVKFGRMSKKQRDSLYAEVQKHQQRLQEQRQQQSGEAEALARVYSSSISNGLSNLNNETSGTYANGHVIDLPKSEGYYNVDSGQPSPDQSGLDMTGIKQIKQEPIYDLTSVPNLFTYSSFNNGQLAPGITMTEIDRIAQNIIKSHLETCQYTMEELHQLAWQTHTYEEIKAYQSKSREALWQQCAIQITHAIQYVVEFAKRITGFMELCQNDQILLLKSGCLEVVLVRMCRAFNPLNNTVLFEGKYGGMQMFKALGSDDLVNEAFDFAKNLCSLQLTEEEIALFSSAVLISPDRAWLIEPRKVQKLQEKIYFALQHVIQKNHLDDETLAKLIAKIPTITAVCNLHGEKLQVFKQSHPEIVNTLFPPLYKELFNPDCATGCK

In the case of `O=C1CCCCCN1SSN1CCCCCC1=O`, the values for the AC50 in assay [1] and in assay [3] were 153 µM (active) and 42.9 µM (active), respectively. In addition, the call in [2], in assay [4], in assay [5], in assay [6] and in assay [7] was inactive.
As to `CO[Si](CCC1CCC2OC2C1)(OC)OC` (centres undefined), the result in [1], in [2], in assay [3], in [4], in [5] and in assay [6] was inactive. Further, in assay [7], the call was inactive.
With `CCOC(=O)N1CCC(=C2c3ccc(Cl)cc3CCc3cccnc32)CC1`, the molecule was called inactive in assay [1], in assay [2], in assay [3], in assay [4] and in [8]. Moreover, the AC50 in [5] is 7.13 µM (active).
On to `Nc1cccc(C(F)(F)F)c1`, for which the molecule was called inactive in assay [1], in [2], in assay [3], in [4], in [5] and in [9]. In addition, the molecule was called inactive in [6], in assay [10] and in assay [7].
For `O=c1c2ccccc2nnn1CCl`, the molecule was called inactive in [1], in assay [2], in assay [3], in assay [4], in assay [5] and in assay [11]. Besides, the outcome in assay [6] was inactive. In assay [10], the concentration at half-maximal activity (AC50) was 5.33 µM (active).
As to `c1ccc2c(c1)ccc1ncccc12`, the call in assay [1], in assay [4], in assay [13], in [15], in assay [9] and in assay [10] was inactive. Also, the result in [18] was inactive. The half-maximal activity concentration (AC50) in assay [2] is 26.7 µM (active); in assay [3] it was 148 µM (active); in [12], 13.4 µM (active); in assay [14], 20 µM (active); in [11] it was 13.4 µM (active); in [16] it was 20 µM (active). Also, the half-maximal activity concentration (AC50) in [6] was 67.1 µM (active); in assay [17], 33.2 µM (active).
On to `CCC(C)(C)C1CCCCC1OC(C)=O` (centres undefined), for which the result in [1], in [2], in assay [4], in [5], in assay [9] and in assay [6] was inactive. Besides, the result in [10] and in assay [17] was inactive. Besides, the concentration at half-maximal activity (AC50) in assay [3] was 134 µM (active).
Regarding `Cc1oncc1C(=O)Nc1ccc(C(F)(F)F)cc1`, the molecule was classed as inactive in assay [1], in [2], in assay [4], in [5], in assay [8] and in [17]. Further, the AC50 in [3] is 100 µM (active).
For the molecule `CCOC(=O)Cc1cccc2ccccc12`, the molecule was classed as inactive in [1], in [2], in assay [3], in [4], in [5] and in [9]. The call in [11], in [10] and in assay [17] was inactive. Also, in [6], the AC50 was 44.5 µM (active).
Regarding `O=S(=O)(O)c1ccc2cc(O)c(S(=O)(=O)O)cc2c1`, the outcome in assay [1], in [2], in assay [4], in [8] and in [10] was inactive. Also, the AC50 was 46.6 µM (active) in [3] and 182 µM (active) in assay [5].
For the molecule `CC(=O)[C@@]1(O)CC[C@H]2[C@@H]3C[C@H](C)C4=CC(=O)C=C[C@]4(C)[C@@]3(F)[C@@H](O)C[C@@]21C`, the call in [1], in assay [2], in [3], in [4], in assay [5] and in assay [11] was inactive. The outcome in [10] was inactive.
`CC(=O)Oc1ccc(C(C)=O)cc1`: the molecule was called inactive in assay [1], in [2], in assay [3], in assay [4], in assay [5] and in assay [19]. Moreover, the result in assay [17], in [18] and in [7] was inactive.
For `CCc1ccc2c(c1)C(=O)c1ccccc1C2=O`, the molecule was called inactive in assay [1], in assay [2], in assay [4] and in assay [5]. Further, the AC50 in assay [3] was 14.5 µM (active); in [6], 24.3 µM (active); in assay [10], 4.34 µM (active).
As for `O=CN1CCCCC1`, the molecule was called inactive in [1], in assay [2], in [3], in [4], in [5] and in assay [11].
